Molecules are shown by their SMILES. About 3,200 (25%) of roughly 13,000 compounds showed an effect of 50% or more. Some of the results follow.

The test concerns P. falciparum stage V gametocytes. Further details: BacTiter-Glo ATP luminescence viability of purified stage V gametocytes in 384-well plates, per cent inhibition versus DMSO. The following applies: 48 h, 5 µM; inhibitor.
By % Inhibition is commonly meant the drop in the measured response relative to a control, in per cent. Consider `CCc1cn(C)c2c(N3CCCC3=O)cc(C(=O)N[C@@H](Cc3ccccc3)[C@H](O)CNCc3cccc(OC)c3)cc12` [TCMDC-135195], for which the “% Inhibition” value is listed as 21.06%.
With `O=C(/C=C/c1ccc(Cl)c(Cl)c1)NC1CCC(CN2CCC(Cc3cc4ccccc4[nH]3)CC2)CC1` (stereo not shown) [TCMDC-140232], the “% Inhibition” value is on record as -17.26%.
Turning to `O=c1cc(NCCCNCc2[nH]c3cc(Cl)ccc3c2Cl)[nH]c2ccccc12` [TCMDC-139966], the “% Inhibition” value is given as -23.52%.
Regarding `COc1ccccc1C(=O)C1CCCN(C(=O)c2ccccc2C(F)(F)F)C1` (stereo not drawn) [TCMDC-124693], the “% Inhibition” value is -57%.
Consider `CC(C)(C)C1CCc2nc(N)nc(N)c2C1` (stereo not shown) [TCMDC-137954], for which the “% Inhibition” value is recorded as 82.06%.
For the compound `CC(=O)N1N=C(c2cccs2)Sc2c1nc(-c1ccc(Cl)cc1)n2C(C)=O` [TCMDC-124898], the “% Inhibition” value is reported as 78.97%.
In the case of `Cc1cc(Nc2cccc(C(F)(F)F)c2)nc(NCc2ccccc2)n1` [TCMDC-125566], the “% Inhibition” value was found to be 3.225%.
The value for `FC(F)(F)c1cccc(CCNc2nccc(NCc3ccc(Cl)cc3Cl)n2)c1` [TCMDC-135111] was 42.21%; that for `COc1cc(N(Cc2ccccc2C)S(=O)(=O)Cc2ccccc2[N+](=O)[O-])c(OC)cc1Cl` [TCMDC-141749] was 44.47%.
In the case of `Cc1noc(C)c1-c1ccc2c(Nc3ccccc3C(C)(C)C)c(C(=O)NCc3ccc(OC(C)C)cc3)cnc2c1.Cl` [TCMDC-136370], the “% Inhibition” value is -53.99%.
`Cc1cc(Nc2ccnc(-c3ccc(Cl)cc3)n2)ccn1` [TCMDC-141398]: the “% Inhibition” value is given as -5.017%.
Turning to `CN1CCC(C(=O)N(Cc2ccc(-c3ccc(CNCCc4ccc(S(C)(=O)=O)cc4)cn3)cc2)C2Cc3ccccc3C2)CC1` [TCMDC-141508], the “% Inhibition” value stood at 99.19%.
Turning to `Cc1cccc2nc(-c3ccc(-c4cccc(CNCCc5ccncc5)c4)s3)[nH]c12.O=C(O)C(F)(F)F` [TCMDC-132853], the “% Inhibition” value is on record as -22.63%.
Take `CCCCCC(C)c1cc(O)c2c(c1)OC(C)(C)C=C2C1=CCN(Cc2ccccc2)CC1` (stereo not shown) [TCMDC-131350]: the “% Inhibition” value is on record as -56.28%.
The value for `CCCCCCCN1CC[C@@H](CCCc2ccnc3ccc(OCCN4CCNCC4)cc23)[C@@H](CC)C1` [TCMDC-139817] was 103.1%; that for `O=C(NCCCCN1CCC(c2ccc3c(c2OCC(O)c2ccc(Cl)cc2)CCCC3)CC1)c1ccc(-c2ccc(C(F)(F)F)cc2)cc1` (stereo not drawn) [TCMDC-138749] was 115%; that for `CNC(=O)c1cnc(Nc2ccc(OCC(O)CN(C)C)cc2)nc1Nc1cccc(OC)c1` (stereo not shown) [TCMDC-141387] was 95.62%.
In the case of `CCOc1cc(C(=O)NCCN(C(C)C)C(C)C)ccc1-c1nc2ccc(Cl)cc2[nH]1` [TCMDC-140910], the “% Inhibition” value is 18.37%.
With `O=c1c2ccccc2[nH]c2cc(Cl)ccc12` [TCMDC-123989], the “% Inhibition” value was -7.86%.
For the compound `CCCn1cc2c(ccc3nc(N)nc(N)c32)n1` [TCMDC-137858], the “% Inhibition” value was 22.58%.
With `CN(C)CCCn1cncc1-c1ccc2ncnc(Nc3ccc4c(cnn4Cc4ccccc4)c3)c2c1` [TCMDC-138087], the “% Inhibition” value worked out at -19.79%.
With `O=C(Nc1ccc2c(c1)CCNCC2)c1ccc(-c2ccc(Cl)cc2)cc1` [TCMDC-141480], the “% Inhibition” value came to 106.4%.
As to `Cc1c(CC(=O)NCCC2CCN(CCCCCNC(=O)/C=C/c3ccc(Cl)c(Cl)c3)CC2)sc2ccc(Cl)cc12` [TCMDC-140008], the “% Inhibition” value was 19.89%.
Regarding `CS(=O)(=O)N(c1ccc(F)cc1)c1cc(C(=O)N[C@@H](Cc2ccccc2)[C@H](O)CNCc2cccc(C(F)(F)F)c2)cc(N2CCCC2=O)c1` [TCMDC-138920], the “% Inhibition” value was found to be -15.57%.
For `O=C(NCc1ccccc1)Nc1cccc(-c2cccc(-c3nc4ccc(C(F)(F)F)cc4[nH]3)c2)c1` [TCMDC-133161], the “% Inhibition” value is on record as -23.46%.
Regarding `Cc1cccc(CNc2ncc(C)c(NCCC(=O)Nc3ccccc3)n2)c1` [TCMDC-134848], the “% Inhibition” value is recorded as 47.31%.
`c1cc(OCCN2CCCC2)ccc1CNC1CCN(CC2CCCCC2)CC1` [TCMDC-141656]: the “% Inhibition” value is 42.11%.
The value for `C=CCOC1OC(COC(c2ccccc2)(c2ccccc2)c2ccccc2)C(OC(C)=O)C(OC(C)=O)C1NC(C)=O` (stereo not drawn) [TCMDC-131992] was 13.79%; that for `Cc1[nH]c(C)c(C(F)(F)F)c(=O)c1-c1ccc(Oc2ccc(OC(F)(F)F)cc2)cc1` [TCMDC-135444] was 33.82%.
On to `COc1ccc(CN2CCCN(Cc3cccc(NC(=O)c4ccc(-c5ccccc5)cc4)c3)CC2)cc1` [TCMDC-141839], for which the “% Inhibition” value was determined as 80.31%.
`CN1CCC(c2ccc(NC(=O)c3ccc(-c4cccc(C(F)(F)F)c4)o3)cc2)CC1` [TCMDC-134195]: the “% Inhibition” value stood at 6.508%.
As to `CN1CCN(c2ccnc3cc4c(cc23)N(C(=O)Nc2ccc3c(c2)CCCC3=O)CC4)CC1` [TCMDC-139372], the “% Inhibition” value is on record as 0.5076%.
As for `CCCCN1CCN(c2cc(NS(=O)(=O)c3ccc(C(=O)Nc4ccc(C(F)(F)F)cc4)cc3)ccc2OC)CC1` [TCMDC-141777], the “% Inhibition” value is recorded as -10.1%.
For the compound `COc1cccc(NC(=O)Nc2c(-c3cccc(C(F)(F)F)c3)c(C(F)(F)F)nn2C)c1` [TCMDC-124575], the “% Inhibition” value came to 19.24%.
Turning to `CC(C)CCNC(=O)C1Cc2c([nH]c3cc(Br)ccc23)C2(CCN(CCc3ccccc3)CC2)N1` (stereo not shown) [TCMDC-141259], the “% Inhibition” value is given as -3.364%.
As to `COc1ccc(-c2ccc(CNCc3ccc(F)cc3)cc2)cc1S(=O)(=O)NCCN1CCCC1` [TCMDC-132282], the “% Inhibition” value is recorded as 111.7%.
Turning to `O=C(Nc1ccc(OC2CCN(Cc3ccco3)C2)c(Cl)c1)c1ccc2ncccc2c1` (stereo not shown) [TCMDC-133987], the “% Inhibition” value is 24.52%.
As for `Fc1cc(Cl)ccc1Nc1ccnc2cc(-c3ccc(CN4CCCCC4)o3)ccc12` [TCMDC-138396], the “% Inhibition” value was 9.087%.
Regarding `Cc1cc(OCCCN2CCCCC2C)ccc1NC(=O)COc1ccc(Cl)cc1C(=O)c1cc(Cl)cc(C#N)c1` (stereo not shown) [TCMDC-134727], the “% Inhibition” value was determined as 73.35%.
`CC(C)[C@@H](C(=O)NCc1cccc(C(F)(F)F)c1)N1C(=O)CCC1C(=O)Nc1ccc([N+](=O)[O-])cc1` (stereo partly drawn) [TCMDC-141408]: the “% Inhibition” value is listed as -12.94%.
Turning to `CCN1CC=C(c2c[nH]c3ccccc23)CC1` [TCMDC-124447], the “% Inhibition” value was -15.41%.
With `OCC1CCN(Cc2cccc(-c3ccc(-c4nc5ccc(F)cc5[nH]4)cc3)c2)CC1` [TCMDC-133934], the “% Inhibition” value worked out at -11.78%.
The same measure for `CN(c1ccc(NC(=O)Nc2cc(C(C)(C)C)on2)cc1)c1ccnc(NCCOC(=O)Nc2cc(C(C)(C)C)on2)n1` [TCMDC-141707]: 55.26%; for `O=C(Nc1ccc(-c2csc(-c3nc4ccccc4[nH]3)c2)cc1)Nc1ccsc1` [TCMDC-133207]: -12.45%; for `COc1ccc(CCNCCCCCCNCCc2ccc(Cl)c3ccccc23)cc1OC` [TCMDC-131270]: 116.7%.
For the compound `O=C(Cc1cccc(Cl)c1)Nc1cccc(-c2c[nH]c3nc(Nc4cccc(O)c4)ncc23)c1` [TCMDC-134681], the “% Inhibition” value is given as -6.738%.
Regarding `Cc1nc(N)nc(N)c1CCCOc1ccccc1Cl` [TCMDC-137929], the “% Inhibition” value is on record as 3.372%.
The value for `CC(C)CN1C(=O)c2ccccc2C(C(=O)Nc2cccc(C#N)c2)C1c1cccs1` (stereo not shown) [TCMDC-124758] was 44.13%; that for `COc1ccc(Cl)cc1N1CCN(CCCNC(=O)c2ccc(-c3nc4cc(Cl)c(F)cc4[nH]3)c(F)c2)CC1` [TCMDC-140098] was -15.17%.
Take `CC(C)NCc1cccc(-c2cccc(NC(=O)c3cccc(C#N)c3)c2)c1` [TCMDC-132662]: the “% Inhibition” value is reported as 13.1%.
As for `C=CCOc1ccc(CNC2CCN(Cc3ccccc3)CC2)cc1Br` [TCMDC-125268], the “% Inhibition” value was 13.93%.
For the compound `Cn1c(NC(=O)CCCCCNC(=O)c2ccc(O)c(-c3ccc(Cl)c(Cl)c3)c2)nc2ccccc21` [TCMDC-140880], the “% Inhibition” value worked out at 4.339%.
With `CCc1ccc(OCc2ccccc2C(=O)Nc2ccc3nc(C)cc(N)c3c2)cc1` [TCMDC-125882], the “% Inhibition” value amounted to 102.8%.
For the compound `CC(Cc1ccc(CN(CC(N)=O)Cc2ccc(CC(C)NCCc3cccc(Cl)c3)cc2)cc1)NCCc1cccc(Cl)c1` (stereo not shown) [TCMDC-139804], the “% Inhibition” value is 113.4%.
For `Cc1ccc(C)c(CC(=O)N2CCC(n3c(C)nc4ccc(F)cc43)CC2)c1` [TCMDC-124790], the “% Inhibition” value was determined as 89.97%.
With `Cc1cc(CN2CCC(Nc3ncc(-c4ccsc4)c4nc(C(F)(F)F)ccc34)CC2)no1` [TCMDC-125306], the “% Inhibition” value was determined as 66.69%.
The value for `Cn1ncc2c3c(CCN4CCC(NCc5ccc6c(c5)NC(=O)CO6)CC4)c(Cl)cnc3ccc21` [TCMDC-136023] was 91.21%; that for `N=C(N)CCN(Cc1ccccc1)c1ccc(Cl)cc1` [TCMDC-131835] was 9.979%; that for `CCNc1cc(C(=O)N[C@@H](Cc2ccccc2)[C@H](O)CNCc2cc(OC)cc(OC)c2)cc(N2CCCC2=O)c1` [TCMDC-134572] was -8.682%.
The value for `O=C(Nc1ccccc1)OCCOc1ccc(CC2SC(=O)NC2=O)cc1` (stereo not shown) [TCMDC-131642] was 13.3%; that for `Cc1ccc(C)c(NC(=O)CC2C(=O)N(c3ccccc3)C(=S)N2Cc2ccco2)c1` (stereo not drawn) [TCMDC-124000] was 88.68%.
Regarding `Cc1ncccc1C(=O)Nc1ccc(-c2cccc(-c3nc4c(C)cccc4[nH]3)c2)cc1` [TCMDC-136862], the “% Inhibition” value amounted to -37.31%.
`CN(C)c1ccc(C=C2SC(=N)N(c3nccs3)C2=O)cc1` [TCMDC-125861]: the “% Inhibition” value is on record as -21.41%.
In the case of `CC(=O)Nc1ccc(-c2nc3ccc(-c4nc5ccc(NC(C)=O)cc5[nH]4)cc3[nH]2)cc1` [TCMDC-125761], the “% Inhibition” value is given as 0.4612%.

The values above are taken from publication PMC4552634, “A New Set of Chemical Starting Points with Plasmodium falciparum Transmission-Blocking Potential for Antimalarial Drug Discovery” (PLoS ONE, 2015).
